Values joined by “and” are separate entries in the source; they are usually repeats but may differ in a detail not shown here. Equal entries are not always repeated. Active and inactive are the calls of the source. Rule for the calls: active = hit-call score of the fitted dose curve at least 0.9, where 1 is the maximum; inactive = score below 0.9.
Read-out: Monokine induced gamma interferon (MIG), CXCL9 (gene 4283)
Experiment: BSK_3C_MIG: BioMAP Diversity Plus: 3C Assay for Monokine induced gamma interferon (MIG) Biomarker Activity (AID 2283021);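 for AC50: MIG protein level measured by immunoassay in the treated endothelial cultures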
Details: primary human endothelial cells (HUVEC); actives raise or lower the signal
How it was run: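 ELISA-measured MIG in dosed HUVEC 3C cultures at 24 h, analysed by bidirectional fitting with DMSO defining baseline activity.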

outcome, inactive:
O=P(O)(O)CCC(F)(F)C(F)(F)C(F)(F)C(F)(F)C(F)(F)C(F)(F)C(F)(F)C(F)(F)F, CCC(C)c1ccccc1O (stereo not drawn), CCCCCCCCCCCCCCC, O=C1NS(=O)(=O)c2ccccc21, C[C@]12CC[C@@H]3c4ccc(O)cc4CC[C@H]3[C@@H]1C[C@@H](O)[C@@H]2O, CCOC(=O)CN[C@@H](C(=O)N1CC[C@H]1C(=O)NCc1ccc(/C(N)=N/O)cc1)C1CCCCC1, CCCCC(CC)C(=O)OCCOCCOCCOCCOC(=O)C(CC)CCCC (stereo not drawn), Clc1ccc(Nc2nnc(Cc3ccncc3)c3ccccc23)cc1, Cc1cccc2c1ccc1ccccc12, CC(C)(C)c1ccc(O)c(O)c1, O=P(O)(O)CCC(F)(F)C(F)(F)C(F)(F)C(F)(F)C(F)(F)C(F)(F)F, O=S(=O)(O)C(F)(F)C(F)(F)C(F)(F)C(F)(F)C(F)(F)C(F)(F)C(F)(F)C(F)(F)C(F)(F)C(F)(F)F, O=C(NO)c1ccccc1, CC[N+](CC)(CC)Cc1ccccc1, O=C(c1ccccc1)c1ccccc1, OCC(F)(F)C(F)(F)C(F)(F)C(F)(F)C(F)(F)C(F)(F)C(F)(F)C(F)(F)C(F)(F)C(F)(F)C(F)(F)F

AC50, active:
O=C(O)C(F)(F)OC(F)(F)C(F)(F)OC(F)(F)C(F)(F)OC(F)(F)C(F)(F)C(F)(F)C(F)(F)F 58.2 µM and 54.8 µM, CN(C)c1ccc(C(=C2C=CC(=[N+](C)C)C=C2)c2ccccc2)cc1 356 nM

Source: PubChem BioAssay (EPA / NIEHS)
